Results reported in PubChem BioAssay (NCI).
This is part of a sample that, as a whole, favours compounds with a hit. Of some 79,000 tested, about 15% had one in any assay. Values without a mark were called inactive. The source made the active and inactive calls. No stated cut-off is given here; in the data, active means growth inhibition above about 70%; inactive means the rest.

Experiments:
[1] = NCI Yeast Anticancer Drug Screen. Data for the rad50 strain (AID 155);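 further: 0% = growth of vehicle-only cultures of the same strain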; conditions: S. cerevisiae rad50 strain growth inhibition; at 50.0 µM; active compounds read high
How it was run: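 DNA repair mutant yeast, compound exposure, growth read-out; inhibition is taken relative to vehicle.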

[2] = NCI Yeast Anticancer Drug Screen. Data for the mec2-1 strain (AID 157); conditions: S. cerevisiae mec2-1 strain, at 50.0 µM, active compounds read high
How it was run: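 Strain: mec2-1 (DNA repair/cell cycle alteration). Compound exposure, then growth measured; inhibition expressed relative to vehicle.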

[3] = NCI Yeast Anticancer Drug Screen. Data for the sgs1 mgt1 strain (AID 161);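 further: 0% = growth of cultures given vehicle only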; conditions: S. cerevisiae sgs1 mgt1 strain, at 50.0 µM, active compounds read high
How it was run: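 Inhibition of yeast growth, normalised to vehicle-treated controls, is reported for a strain bearing genetic alterations in DNA damage repair.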

[4] = NCI Yeast Anticancer Drug Screen. Data for the cln2 rad14 strain (AID 165);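 further: 0% = growth equal to vehicle treated cultures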; conditions: S. cerevisiae cln2 rad14 strain, at 50.0 µM, active compounds read high
How it was run: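 Compounds are applied to the cln2 rad14 yeast strain, and growth is then compared with that of vehicle-treated cultures to give inhibition.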

[5] = NCI Yeast Anticancer Drug Screen. Data for the bub3 strain (AID 167); conditions: S. cerevisiae bub3 mutant strain, at 50.0 µM, active compounds read high
How it was run: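 In this screen, a yeast mutant lacking normal mitotic checkpoint function is challenged with compound. Relative growth versus vehicle gives the inhibition value.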

[6] = NCI Yeast Anticancer Drug Screen. Data for the mlh1 rad18 strain (AID 175); conditions: S. cerevisiae mlh1 rad18 strain growth inhibition; at 50.0 µM; active compounds read high
How it was run: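 Read-out is yeast growth inhibition, calculated against vehicle-only controls. The compound was applied to a strain engineered with DNA damage repair alterations.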

| Compound | growth inhibition [1] | growth inhibition [2] | growth inhibition [3] | growth inhibition [4] | growth inhibition [5] | growth inhibition [6] |
| --- | --- | --- | --- | --- | --- | --- |
| NC(=O)C(c1ccccc1)N1CCCC1 (configuration not stated) | 2.05% | -17.9% | – | – | – | – |
| COc1ccc(/C=N\NC(=O)OC(C)(C)C)c(OC)c1OC | -23.8% | -33.4% | – | – | – | – |
| O=[N+]([O-])c1cccc(C=Nc2cccc(C(F)(F)F)c2)c1 | 6.95% | 4.35% | – | – | – | – |
| O=C(OCC1OC(Oc2ccccc2CO)C(O)C(O)C1O)c1ccccc1 (configuration not stated) | -2.1% | 1.45% | – | – | – | – |
| CC(=O)C1=C(C)N2C(=NC3=C(CCc4ccccc43)C2c2ccc(Cl)cc2)S1 (configuration not stated) | 25.9% | -14.6% | 6.85% | 6.25% | -6.9% | 1.5% |
| O=C(CN1CCOCC1)Nc1cccc(C(F)(F)F)c1 | -33.7% | -31.4% | – | – | – | – |
| COc1ccc2cc1Oc1ccc(cc1)CC1c3cc(OC)c(cc3CCN1C)Oc1c(OC)c(OC)cc3c1C(C2)N(C)CC3 (configuration not stated) | -4.6% | -15.7% | -6.8% | 6.9% | – | – |
| CCOc1ccc(Br)cc1C=O | 54.2% | 17.4% | – | – | – | – |
| CC(=O)c1ccc(NC(=O)/C(CC(=O)/C=C/c2ccccc2)=N/NC(N)=S)cc1 | 37.1% | -32.4% | 23.9% | 16.3% | 35.1% | 9.65% |
| COC(=O)C1=CO[C@@H](OC2OC(CO)C(O)C(O)C2O)[C@H]2[C@@H](C)[C@@H](O)[C@@H](O)[C@@H]12 (some centres not stated) | -5.15% | -10.1% | -0.75% | 2.4% | -5.9% | -57.7% |
| COc1c(OC)c(OC)c2c(c1OC)c(=O)c1ccccc1n2C | 12.6% | 22.9% | 30.8% | 18.8% | 14.4% | – |
| CC(C)(C)c1cc(C2COC(=O)COCCOCC(=O)OCCOCCO2)cc(C(C)(C)C)c1O (configuration not stated) | 12.5% | -13.8% | -10.4% | 4.4% | -23.3% | – |
| CC(C)/C(Cl)=N/OC(=O)Nc1cccc(C(F)(F)F)c1 | 35.7% | 38.3% | 85% (active) | 24.8% | 65.5% | – |
| COc1ccc(CCN2C(=O)CSC2=S)cc1OC | -14% | -17.4% | – | – | – | – |
| O=C(O)c1n[nH]nc1Cl | -5.9% | 0.7% | 5.35% | -4.2% | -6.15% | 19.2% |
| Cc1ccc(/C=N/Nc2nncc3ccccc23)s1 | 14.8% | 16.1% | 16.7% | 21.2% | 21.7% | – |
| CCCCCCCCCCCCOc1ccccc1 | 6.15% | -14.3% | – | – | – | – |
| CC(/C=N/N1C(=O)c2ccccc2C1=O)c1ccccc1 (configuration not stated) | 12.8% | – | – | – | – | – |
| COc1cc(/C=C(/C#N)C(N)=O)ccc1O | -1.7% | -35% | – | – | – | – |
| COc1ccc(C(CCl)(CCl)c2ccc(OC)c(N)c2)cc1N | 12.3% | 14% | – | – | – | – |
| C=CCNC(=S)N/N=C\c1cc(OC)c(OC)c(OC)c1 | -18.8% | -44.5% | – | – | – | – |
| C[N+](C)(CCNC(=O)c1cccc2cc3ccccc3nc12)Cc1ccc([N+](=O)[O-])s1 | -13.4% | -37.2% | -12.7% | 4.1% | -40% | – |
| Cc1ccc2oc(C)[n+](CCC(=O)O)c2c1 | 15.7% | 6.45% | – | – | – | – |
| O=C(CCc1ccc(O)cc1)N/N=C/c1cc(Br)ccc1O | -29.6% | -38.4% | – | – | – | – |
| CCCN1CCc2cc(OC)c(OC)cc2C1Cc1ccc(OC)c(OC)c1 (configuration not stated) | -13.8% | -0.2% | – | – | – | – |
| Clc1nc(Oc2ccccc2)nc(-c2cn(-c3ccccc3)c3ccccc23)n1 | 2.05% | -12.6% | – | – | – | – |
| C(=N\n1cnnc1)/c1ccc2c(c1)CCC2 | -21.6% | -34.5% | – | – | – | – |
| O=C1CCC2CN3CCc4c([nH]c5ccccc45)C3CC2C1 (configuration not stated) | 26.2% | – | – | – | – | – |
